Inconclusive results are not listed. A call without a number means that no potency is given here. Activity calls are given as the source filed them. The call rests on the fitted dose curve; in most records, active means well fitted activation curve with a large enough effect in the repeat runs; inconclusive means weak or mixed curves; inactive means no such curve, though single readings can be large or run the other way. Positions of bridges follow the written chain, without caps; N, C: chain ends. Non-standard residues stand in square brackets, D forms with d. Residues, ends and D or L forms follow the SMILES beside them. hArg = N=C(N)NCCCC[C@H](N)C(=O)O; Mpa = O=C(O)CCS
What follows are compounds tested against Nuclear receptor subfamily 1 group I member 2 (Homo sapiens) (UniProt O75469) (assay: CYP3A4 induction through human pregnane X receptor (PXR) by small molecules, qHTS assay (AID 1346984; further: nearly all actives have a fitted effect of over 40% in size)). Conditions: DPX-2 HepG2 PXR, CYP3A4-luciferin luminescence, 24 h; series mostly up to 46.1 µM.
Text: National Center for Advancing Translational Sciences [NCATS]
NIH Chemical Genomics Center [NCGC]
U.S. Environmental Protection Agency [EPA]
National Institutes of Environmental Health Sciences [NIEHS]
National Toxicology Program [NTP]
The Pregnane X receptor (PXR), a ligand activated nuclear receptor plays a critical role in the regulation of genes involved in drug metabolism and transporters. Activation of PXR is responsible for unwanted adverse drug reactions. PXR binds xenobiotics and when compounds interact with PXR enhances the expression of CYP3A genes. Identifying the compounds with the potential for PXR activation and CYP3A4 induction can be of importance in improving the efficacy of drugs with less toxicity and avoiding drug-drug interactions.
DPX-2 (Puracyp, Inc.) cell lines, used for screening against human PXR activation has HepG2 cells co-transfected with a PXR response element and a luciferase construct containing CYP3A4 promoter. Increase in luciferase activity can be used to identify the compounds that cause the induction of CYP3A4.
DPX-2 cells were dispensed at 2,000 cells per well in 5uL of assay medium into white, solid-bottom 1536-well plates using a Multidrop Combi dispenser (Thermo Scientific). The assay plates were incubated at 37C for 5hr before transferring 23nL of test compounds dissolved in DMSO and positive control via Pintool station (Wako). The assay plates were incubated at 37C for 24hr. After 24hr compound treatment, 1uL of 3uM (final concentration) P450 substrate (P450-Glo CYP3A4 screening system with Luciferin-IPA, Promega) was added by a Flying Reagent Dispenser (FRD, Aurora Discovery). The assay plates were incubated for 3hr at 37C. Then 5ul One-Glo assay reagent (Promega) was added to each plate by an FRD and following 30 min incubation at room temperature, luciferase activity was quantified on a ViewLux plate reader (Perkin Elmer).
Cn1c(=O)c2[nH]c(Br)nc2n(C)c1=O was tested, and the Potency was “inactive”.
With Nc1nc(-c2ccccc2)c(Br)c(=O)[nH]1 the Potency was “inactive”.
For CC(=O)O[C@@H]1CC2CCC1(C)C2(C)C (some centres undefined), the Potency was “inactive”.
With c1ccc2c(CC3=NCCN3)cccc2c1 the Potency was “inactive”.
In the case of NCc1ccc(S(N)(=O)=O)cc1, the Potency was “inactive”.
For CC(C)NCC(O)c1ccc2ccccc2c1 (centres undefined), the Potency was “inactive”.
With CN(C)CCOC(=O)C(c1ccccc1)C1(O)CCCC1 (centres undefined) the Potency was “inactive”.
For O=NN(CCCl)C(=O)NC1CCCCC1, the Potency was “inactive”.
For O=S(=O)(O)c1ccc2c(N=Nc3ccc(S(=O)(=O)O)c4ccccc34)c(O)c(S(=O)(=O)O)cc2c1, the Potency was “inactive”.
For C#CCN[C@@H]1CCc2ccccc21, the Potency was “inactive”.
With CC1(C)Oc2ccc(C#N)cc2[C@@H](N2CCCC2=O)[C@@H]1O the Potency was “inactive”.
Cc1ncc([N+](=O)[O-])n1CC(C)O (centres undefined) was tested, and the Potency was “inactive”.
In the case of N#CCC(=O)NN, the Potency was “inactive”.
In the case of CN(C)CCCO[C@@H]1[C@H]2OC(C)(C)O[C@H]2O[C@@H]1C(O)CO (some centres undefined), the Potency was “inactive”.
Cc1c(NC(=O)c2cccnc2)c(=O)n(-c2ccccc2)n1C was tested, and the Potency was “inactive”.
O=C(CN1CCNCC1)NC1CCCCC1 was tested, and the Potency was “inactive”.
CC1(C)O[C@H]2CC(=O)OC[C@]23[C@H]2CC[C@@]4(C)[C@H](c5ccoc5)OC(=O)[C@H]5O[C@]54[C@]2(C)C(=O)C[C@@H]13 was tested, and the Potency was “inactive”.
Cn1nnc2c(C(N)=O)ncn2c1=O was tested, and the Potency was “inactive”.
In the case of O=C(NCN1CCOCC1)c1cnccn1, the Potency was “inactive”.
CCCC(=O)Nc1ccc(OCC(O)CNC(C)C)c(C(C)=O)c1 (centres undefined) was tested, and the Potency was “inactive”.
In the case of CC(C)=CCC[C@@](C)(O)[C@H]1CC=C(C)CC1, the Potency was “inactive”.
In the case of CC(=O)Nc1ccc(OC(=O)c2ccccc2OC(C)=O)cc1, the Potency was “inactive”.
In the case of OC[C@H]1O[C@@H](O[C@@H]2[C@@H](CO)O[C@](O)(CO)[C@H]2O)[C@H](O)[C@@H](O)[C@H]1O, the Potency was “inactive”.
CC(C)Cn1cnc2c1c(=O)n(C)c(=O)n2C was tested, and the Potency was “inactive”.
With N[C@@H](CSCCCO)C(=O)O the Potency was “inactive”.
In the case of CC(C)(C)NC[C@H](O)COc1cccc2c1CCCC2=O, the Potency was “inactive”.
O=C(O)[C@H](O)c1ccccc1 was tested, and the Potency was “inactive”.
In the case of O=C(Cn1ccnc1[N+](=O)[O-])NCc1ccccc1, the Potency was “inactive”.
In the case of CC1CCc2c(N3CCC(O)CC3)c(F)cc3c(=O)c(C(=O)O)cn1c23 (centres undefined), the Potency was “inactive”.
COc1ccc2c(c1)c1c3n2CCN(C)C3=NCC1 was tested, and the Potency was “inactive”.
With C=CCN1C[C@H](C(=O)N(CCCN(C)C)C(=O)NCC)C[C@@H]2c3cccc4[nH]cc(c34)C[C@H]21 the Potency was 12.6 µM (active).
CCC[C@@H]1C[C@@H](C(=O)N[C@@H]([C@H]2O[C@H](SC)[C@H](O)[C@@H](O)[C@H]2O)[C@@H](C)O)N(C)C1 was tested, and the Potency was “inactive”.
For CN1C[C@@H]2C[C@H]1CN2c1cc2c(cc1F)c(=O)c(C(=O)O)cn2C1CC1, the Potency was “inactive”.
For CN(C)CC/C=C1/c2ccccc2COc2ccc(CC(=O)O)cc21, the Potency was “inactive”.
For CCC(=O)c1c(O)cc(O)cc1O, the Potency was “inactive”.
In the case of CCNC(=O)NCc1cccc(Cl)c1, the Potency was “inactive”.
With CC(C)OC(=O)OCOP(=O)(CO[C@H](C)Cn1cnc2c(N)ncnc21)OCOC(=O)OC(C)C the Potency was “inactive”.
For NC(=O)[C@@H]1CSSCCC(=O)N[C@@H](CCCCN=C(N)N)C(=O)NCC(=O)N[C@@H](CC(=O)O)C(=O)N[C@@H](Cc2c[nH]c3ccccc23)C(=O)N2CCC[C@H]2C(=O)N1 ([Mpa][hArg]GDWPC-NH2; disulfide 1-7), the Potency was “inactive”.
C[C@]12CCC(=O)C=C1CC[C@H]1[C@@H]3CC[C@](O)(C(=O)CO)[C@@]3(C)C[C@H](O)[C@@]12F was tested, and the Potency was “inactive”.
Potency means the concentration at half of the fitted maximal effect.
